aSyn 5UTR act = Activators via SNCA 5'UTR binding, MLPCN. alpha-synuclein 5'UTR reporter, activators screen. activity score, % (tested at 7.5 µM), hits read low. actives 7.1% (n = 300,000). AID 1814; in the data active = activity score below about -60%
An asterisk follows results filed as active. These entries were drawn from the full list.

SMILES | aSyn 5UTR act
CCC(=O)Nc1cccc(-c2cnc3ccccc3n2)c1 | -122.3*
Cc1ccc(N(CC(=O)Nc2ccc3c(c2)OCCO3)S(C)(=O)=O)cc1 | -99.0*
Cc1ccnc(NC(=O)CCNC(=O)c2ccc(Cl)cc2)c1 | -110.3*
COc1ccc(C(=O)NCc2cc3ccccc3n2C)cc1 | -92.4*
O=c1c(-c2ccc(O)cc2)coc2cc(OC3OC(CO)C(O)C(O)C3O)ccc12 (stereo not drawn) | -82.2*
COc1ccc2oc(C(=O)NC3CCCCC3)c(C)c2c1 | -99.0*
COc1ccc(-c2nc3c4ccccc4[nH]c(=O)n3n2)cc1 | -82.4*
Cn1cc(/C=C(\C#N)C(=O)Nc2ccccc2O)c2ccccc21 | -118.4*
CCOc1cc(/C=C/c2cc(C(F)(F)F)[nH]c(=O)n2)ccc1O | -78.7*
COC(=O)/C(C#N)=C/c1c[nH]c2ccccc12 | -96.4*
Cc1nn(-c2nc3ccccc3s2)c(N)c1Sc1ccc(F)cc1 | -211.9*
COc1ccc(C(=O)Nc2ccccc2C(=O)Nc2ccccc2C(=O)O)cc1 | -98.2*
COc1cc(/C=N\Nc2nc3ccccc3[nH]2)cc(OC)c1OC | -81.5*
COc1ccc(NC(=O)Cn2nnc(-c3ccccc3NC(=O)c3cccs3)n2)cc1 | -168.6*
Cc1cc2[nH]c3ccccc3c2c(C)n1 | -85.1*
O=c1c(O)c(-c2ccc(O)cc2)oc2cc(O)cc(O)c12 | -100.1*
Cc1ccccc1-c1nnc(SCc2ccc(F)cc2)o1 | -126.5*
COc1cc2ccccc2cc1C(=O)Nc1cc(C)ccn1 | -94.3*
CC(C)c1ccc2[nH]c(O)c(N=NC(=O)c3ccc(CSc4nncn4C)cc3)c2c1 | -71.8*
Nc1ccc(-n2cnc3cc([N+](=O)[O-])ccc32)cc1 | -66.1*
O=[N+]([O-])c1cccnc1NCCc1c[nH]c2ccccc12 | -123.0*
C/C(=N\Nc1ccccn1)c1ccc(C(C)C)cc1 | -132.5*
O=C(NCc1cccs1)c1cc(-c2cccc(Cl)c2)on1 | -76.6*
COc1ccc2c(c1)C1=NN(/C(C)=C/C(C)=O)C(c3ccc(F)cc3)C1CC2 (stereo not drawn) | -78.1*
COc1cccc(N2C(N)=NC(N)=NC2(C)C)c1 | 95.9
SMILES | aSyn 5UTR act
COc1cc(C(=O)Nc2ccccc2C(=O)Nc2ccccn2)cc(OC)c1OC | -66.5*
CSc1nc2ccc(NC(=O)NC(=O)c3c(F)cccc3F)cc2s1 | -124.7*
COc1cccc(NC(=O)COC(=O)c2c(F)cccc2Cl)c1 | -147.8*
Cc1nc(-c2ccc3c(c2)OCCO3)cs1 | -122.1*
N#C/C(C(=O)N1CCOCC1)=C1\Nc2ccccc2S1 | -65.4*
CCc1cccc2c(=O)c(C(=O)N3CCCCCC3)c[nH]c12 | -77.7*
CCOc1ccc(CCNC(=O)COC(=O)c2cccc(N(C)C)c2)cc1OCC | -89.9*
COc1ccc(NC(=O)/C=C/c2cccc(F)c2)cn1 | -196.1*
CC1(C)Oc2cc3oc(-c4cc(O)cc(O)c4)cc3cc2CC1O (stereo not drawn) | 97.0
O=[N+]([O-])c1cccnc1NCCc1ccccc1 | -159.2*
CC(C)CN1C(=O)c2ccc(NC(=O)c3ccco3)cc2C1=O | -83.7*
CC(=O)N/N=C/c1ccccc1OCCOc1cccc(C)c1 | -76.4*
c1cncc(-c2nc3ccccc3[nH]2)c1 | -88.2*
COc1c(C(=O)NCCSC(C)(C)C)ccc2ccccc12 | -61.7*
Cc1ccccc1Nc1c(-c2ccccn2)nc2ccccn12 | 63.7
CCN1CCN(c2cc3c(nn2)Oc2ccccc2N3C)CC1 | -128.5*
COc1ccc(C(=O)N[C@H](C(=O)Nc2nc3ccccc3[nH]2)C(C)C)cc1 | 106.1
CC(=O)c1sc(N/N=C\c2ccccc2O)nc1C | -188.0*
CCNC(=S)Nc1ccc(OCc2nc3ccccc3s2)cc1 | -89.7*
Cc1ccc(NC(=O)CCn2nnc3ccccc32)cc1 | -84.2*
CC(=O)c1cccc(NC(=O)CN2C(=O)COc3ccc(S(=O)(=O)N4CCOCC4)cc32)c1 | 73.0
O=C(/C=C/c1cccc(F)c1)Nc1nccs1 | -209.2*
O=C(Nc1ccc(Cl)cc1)Nc1ccc(Br)cn1 | -103.4*
Cc1ccc(OCCn2nc3ccccc3n2)c(C)c1 | -89.5*
COc1cccc(/C=N/n2c(N)nc3ccccc32)c1OC | -154.5*
SMILES | aSyn 5UTR act
Cc1cnc(Nc2nc3ccccc3o2)nc1C(=O)Nc1cccc(C(F)(F)F)c1 | -66.5*
COc1cccc(Nc2cc(C)c3ccccc3n2)c1 | -62.7*
CCC1S/C(=N/C(=O)NC2CCCCC2)NC1=O (stereo not drawn) | -86.0*
O=C(Nc1ccc2c(c1)OCO2)N1CCCc2ccccc21 | -102.8*
Nc1[nH]c(N=NC(=O)c2ccc(F)cc2)c2ccccc12 | -147.1*
O=c1oc2ccc(Cl)cc2nc1/C=C(\O)c1cccs1 | -107.6*
CN1CCN(CCCNC(=O)c2cc3c(=O)n(C)c4ccccc4c3s2)CC1 | -73.8*
COc1ccc(C(=O)NC2=Nc3ccccc3N=C(C)C2c2ccccc2)cc1 (stereo not drawn) | -227.6*
COc1cccc(-c2nc(-c3ccc(NC(=O)c4cccs4)cc3)no2)c1 | -154.2*
CC(=O)NC(CSC(CC(=O)c1ccco1)c1ccc(C)cc1)C(=O)O (stereo not drawn) | -89.5*
c1ccc(-c2noc(CC3CCCCC3)n2)cc1 | -168.7*
O=[N+]([O-])c1cc(Cl)cc(/C=N/Nc2nc3ccccc3s2)c1O | -77.7*
COC(=O)c1c(-c2cccnc2)csc1NC(=O)c1ccc2c(c1)OCO2 | -76.5*
O=C(NNC(=O)c1ccccc1O)c1cc2ccccc2o1 | -86.0*
CCSc1nnc(Nc2ccccc2)s1 | -98.9*
COc1ccc(-c2cc(C(=O)NCc3cccnc3)no2)cc1 | -116.6*
COc1ccc(C(=O)/C=C2\NCCc3cc(OC)c(OC)cc32)cc1OC | 64.1
Cc1cc(NC(=O)c2cccc(Oc3ccccc3)c2)n[nH]1 | -109.0*
CC(C)c1nnc(NC(=O)c2nc(S(=O)(=O)Cc3ccccc3F)ncc2Cl)s1 | -72.1*
O=C1c2ccccc2S(=O)(=O)N1CC1CC(c2ccccc2Cl)=NO1 (stereo not drawn) | -81.0*
COc1cc2[nH]c3c(=O)n4c(nc3c2cc1OC)SCCC4 | -97.0*
O=C(NCCOc1ccccc1)c1cncc(Br)c1 | -91.6*
Brc1cccc(-c2nc(-c3ccncc3)no2)c1 | -100.0*
Cc1c(C)n(CCc2ccccc2)c2ncnc(NCCCO)c12 | -140.8*
N#Cc1cn(-c2ccccc2)nc1-c1ccco1 | -147.0*
SMILES | aSyn 5UTR act
Cc1nnc(NCCc2ccccc2)c2ccccc12 | -86.2*
O=[N+]([O-])c1ccccc1OCCCn1cnc2ccccc21 | -100.2*
COc1ccnc(CSC(N)=Nc2cccc(C(F)(F)F)c2)c1 | -81.3*
COc1ccc(Nc2ncnc3c2oc2ccccc23)cc1 | -160.4*
CCOC(=O)c1ccc(-c2ccc(/C=N/NC(=O)c3cncc(Br)c3)o2)cc1 | -164.1*
Cc1ccc2nc3ccc(N4CCCC4)nn3c(=O)c2c1 | -162.5*
O=C(Nc1ccon1)c1ccc2c(c1)OCO2 | -76.0*
CN1C/C(=C\c2ccc(N3CCOCC3)cc2)C(=O)/C(=C/c2ccc(N3CCOCC3)cc2)C1 | -426.5*
COc1ccc(NC(=O)CSc2nc(SC)ns2)cc1 | -145.2*
CCSc1nnc(NC(=O)c2ccccc2C)s1 | -117.2*
O=[N+]([O-])c1cc(/C=N\Nc2nc(-c3ccccc3)cs2)ccc1O | -67.0*
CC(C)c1ccc(-c2cc(C(=O)NN3CCN(C)CC3)c3ccccc3n2)cc1 | -116.8*
O=C(NCCSc1ccccc1)c1ccc(Br)cc1 | -66.7*
CCCC(=O)NC(c1ccc(Cl)cc1Cl)c1ccc2cccnc2c1O (stereo not drawn) | 64.3

Screening results: PubChem BioAssay, Broad Institute
